From PubChem BioAssay
DAX1 inh-1: NR0B1 (DAX1) inhibition; inhibition, % at 6.75 µM; P51843; AID 504766; hit rate 0.99% among 340,000; HEK293 Gal4-DAX1 luciferase reporter, luminescence;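 active means inhibition above the mean over all tested compounds plus 3 SD, cut at about 4.2% in these data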;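 further: 0% = DAX1-transfected cells with DMSO and 100% = empty-vector control cells with DMSO; inhibition shows as a rise in luminescence from relieved DAX1 repression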
Target sequence (P51843 207-470 limits assumed): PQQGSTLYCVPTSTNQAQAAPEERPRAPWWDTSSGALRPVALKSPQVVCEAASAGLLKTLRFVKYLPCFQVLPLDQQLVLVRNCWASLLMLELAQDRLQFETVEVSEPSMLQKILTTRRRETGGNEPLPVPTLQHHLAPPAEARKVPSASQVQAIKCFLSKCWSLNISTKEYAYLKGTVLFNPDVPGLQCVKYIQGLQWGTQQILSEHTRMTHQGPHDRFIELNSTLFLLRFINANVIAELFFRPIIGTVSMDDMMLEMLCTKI
ssDAF-12 act: activators of S. stercoralis DAF-12 nuclear receptor. hit rate 1% among 370,000. activation, % at 6.8 µM. HEK293 ssDAF-12/GRIP1 lit1-tk-luc reporter, luminescence; % of 3 µM dafachronic acid response;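 active means activation above the mean over all tested compounds plus 3 SD, cut at about 0.9% in these data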;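 further: 0% = DMSO-only wells and 100% = 3 µM delta7-dafachronic acid wells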
DAX1 inh-2: blocks DAX1 repression of SF-1 activated StAR promoter | inhibition, % at 6.8 µM | hit rate 1.1% among 370,000 | HEK293T StAR-luciferase reporter, SF-1/DAX-1 repression relief;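 active means inhibition above the mean over all tested compounds plus 3 SD, cut at about 3.6% in these data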;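 further: 0% = DAX-1 cells with DMSO and 100% = cells lacking DAX-1 with DMSO; higher inhibition means more luminescence from relief of DAX-1 repression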
SMARCA2 act: activators of SMARCA2 function. AID 652017. activation, % at 9.1 µM. MG213 cells, MMTV-luciferase reporter, dexamethasone, overnight. hit rate 1% among 370,000; in the data active means activation above about 7.8%;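 further: 0% = vehicle wells and 100% = reference activator wells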
hcDAF12 agonist: H. contortus DAF-12 activation, primary screen; hit rate 1.4% among 370,000; activation, % at 6.8 µM; HEK293 hcDAF-12 lit1-tk-luc reporter, luminescence; 0% DMSO, 100% Δ7-dafachronic acid;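 active means activation above the mean of all tested compounds plus 3 SD, cut at about 5.5% in these data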;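 further: 100% = response to 3 µM Δ7-dafachronic acid high control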
hgDAF12 agonist: activates the H. glycines DAF-12 receptor ligand-binding domain; AID 687014; activation, % at 6.8 µM; hit rate 1.8% among 370,000; HEK293 GAL4-hgDAF12 UAS-luciferase reporter, agonist luminescence; normalized to butyrate control;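 active means activation above a cutoff set at the mean of all screened compounds plus 3 SD, cut at about 10% in these data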;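 further: 0% = DMSO wells and 100% = sodium butyrate wells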
* marks the source's active call; other numbers are inactive results; . = not tested or not shown; ! = not active in a repeat. This is a sample that favours compounds with a hit; in the whole collection about 4.8% have one here.

SMILES | DAX1 inh-1 | ssDAF-12 act | DAX1 inh-2 | SMARCA2 act | hcDAF12 agonist | hgDAF12 agonist
CC1=Nc2ccccc2N=C(NC(=O)CN2CCN(c3ccccc3)CC2)C1c1ccccc1 (stereo not drawn) | 0 | -1 | 0 | 2 | -1 | -1
CCN(CC(=O)Nc1ccc(NC(C)=O)cc1)Cc1c(O)ccc2cc(Br)ccc12 | 0 | 0 | 0 | -4 | -1 | 1
CCc1nc2ccc(C(=O)Nc3ccc(C(N)=O)cc3)cn2c1N(CCC(C)C)CCN(C)C | . | -1 | 3 | -3 | -1 | -1
CCN(CC)c1cc(-c2ccccc2)ncn1 | 0 | -1 | 0 | -3 | -1 | -1
CCCCNC(=O)c1cc2c(-c3ccc(Cl)cc3)nn(C)c2s1 | 4 | 0 | -1 | -3 | 5.9* | 6
COc1cc2[nH]c3c(=O)n(CCN(C(C)C)C(C)C)cnc3c2cc1OC | 1 | -1 | 2 | -4 | -1 | -1
O=C(CSc1nccn1Cc1ccc(F)cc1)Nc1ccc(F)cc1F | 0 | -1 | -2 | -1 | -1 | -1
Cc1cc(C)n(-c2nc3ccccc3[nH]c2=O)n1 | 4.3* | -1 | 0 | 0 | -1 | 2
CC(=NN(Cc1ccccc1)c1ccccc1)c1ccccc1 | 4.5* | -1 | 0 | -2 | 1 | 2
COc1ccccc1C(=O)NNC(=O)CCC(=O)NCc1ccccc1 | 1 | 0 | 0 | 1 | 5.7* | 2
CCCn1c(C(O)c2cc(OC)c(OC)c(OC)c2)nc2ccccc21 (stereo not drawn) | 1 | -2 | -1 | 1 | -2 | -2
CN(Cc1ccccc1)C(=C(Cl)Cl)/C(=C1/NCCN1C)[N+](=O)[O-] | 5.4* | 0 | 0 | -2 | -1 | 1
CC(=O)N1CCOc2ccc(S(=O)(=O)NC[C@H]3O[C@@H](n4ccc(N)nc4=O)[C@H](O)[C@@H]3O)cc21 | 0 | -2 | 1 | 2 | 0 | 2
COc1cccc(C(=O)N/N=c2\sc3ccccc3n2C)c1 | 0 | -2 | 0 | 1 | 0 | 1
O=C(NCc1ccccc1)[C@@H]1CCCN1C(=O)[C@H]1CCCN1C(=O)c1ccccc1Cl | . | -1 | 1 | -1 | 0 | 1
CC(C)(C)c1ccc(C(=O)Nc2ccc(F)cc2)s1 | 3 | 0 | 2 | 5 | 6.3* | 10
O=[N+]([O-])c1cccc(-c2noc(-c3ccco3)n2)c1 | 2 | -1 | 1 | 2 | 3 | 12*
COc1ccc(C(=O)NN=C2CCCC2)cc1 | 2 | -1 | 0 | 1 | 1 | 3
COC(=O)[C@H](C)N(Cc1ccc(Cl)c(Cl)c1)S(=O)(=O)CCN1CCN(c2ccccc2)CC1 | -1 | -1 | 1 | 4 | -1 | 2
Cc1ccc(-c2cc(C(F)F)n3ncc(C(=O)N4CCCCC4c4cccnc4)c3n2)cc1 (stereo not drawn) | 4.5* | 1 | 0 | -5 | 5.7* | -1
COc1ccc(-c2cc3nc[nH]c(=O)c3s2)cc1 | -1 | 0 | 1 | 6 | 1 | 11*
COc1ccc(CNC(=O)C(=O)NC2CCC(C)CC2)cc1 (stereo not drawn) | 0 | -2 | 0 | 2 | -1 | -1
CCC(C)(C)NC(=O)C(c1ccc(OC)cc1)N(C(=O)CCC(=O)Nc1cc(C)on1)C(C)(C)C (stereo not drawn) | 0 | -1 | 0 | 0 | -1 | -2
Cc1cc2c(NC(=O)Nc3ccccc3)cccc2nn1 | 5.4* | -1 | 0 | -4 | -2 | -1
Cc1ccsc1CN(C)C(=O)c1ccc(Oc2ccccc2)cc1 | 1 | 0 | 0 | -1 | 1 | 1
SMILES | DAX1 inh-1 | ssDAF-12 act | DAX1 inh-2 | SMARCA2 act | hcDAF12 agonist | hgDAF12 agonist
C(=N\N1CCN(c2ccccn2)CC1)/c1ccccn1 | 2 | 1.1* | 2 | -1 | 3 | 6
c1cncc(CSc2ccc(-c3ccc4c(c3)OCO4)nn2)c1 | 0 | -1 | 2 | 0 | 5.6* | 5
CC1(C(=O)Nc2ccc3c(c2)OCCO3)CN(S(C)(=O)=O)CC(=O)N1Cc1cccs1 (stereo not drawn) | . | -1 | 1 | 1 | -2 | 0
Cc1cccnc1NC(=S)NCCc1ccccc1 | 2 | 1 | 1 | 3 | 1 | 12*
CC1CN(S(=O)(=O)c2cc(C(=O)NCCC3=CCCCC3)ccc2Cl)CC(C)O1 (stereo not drawn) | -1 | -1 | 3.8* | 1 | 1 | 6
O=C(/C=C/c1ccc(Br)cc1)N1CCN(c2cccc(C(F)(F)F)c2)CC1 | -1 | -1 | 2 | -4 | 6.4* | -2
CCOC(=O)C1Oc2ccccc2C(c2ccoc2)=C1C(=O)OC (stereo not drawn) | -1 | . | . | . | . | .
CCOC(=O)c1c(N)sc(C(=O)Nc2ccc3c(c2)OCO3)c1C | -3 | 1 | 3 | 2 | 5.8* | 8
NS(=O)(=O)c1ccc(NC(=O)CCCCC(=O)Nc2ccc(S(N)(=O)=O)cc2)cc1 | 4.4* | -1 | 0 | 4 | -1 | -1
O=C(Nc1nnc(-c2ccc(Cl)cc2)o1)C1CCCCC1 | 0 | -1 | 0 | 1 | -1 | 10
Cn1c(=O)c(C(=O)NNC(=O)c2ccc(Br)cc2)c(O)c2ccccc21 | 4.5* | 0 | 0 | -2 | 4 | 0
CCOC(=O)N1CCN(C(=O)c2ccc3nc(N4CCC(C)CC4)sc3c2)CC1 | -2 | -2 | -1 | -2 | -1 | 0
Cc1ccccc1C(=O)N/N=C/c1ccccn1 | 1 | -1 | 2 | 10* | 4 | 13*
CCN(C(=O)COC(=O)Cc1c[nH]c2ccccc12)C1CCS(=O)(=O)C1 (stereo not drawn) | 0 | 1.2* | 0 | -4 | 6.1* | 2
O=C(NCc1csc(-c2cccs2)n1)C1CCCCC1 | 4.5* | 0 | 1 | 1 | 4 | 8
COc1cccc(NC(=O)c2nnn(CCc3ccccc3)c2N)c1 | 6.0* | -1 | 0 | 4 | 0 | 9
CC(C)(C)c1ccc(OCCCC(=O)Nc2nnc(C3CC3)s2)cc1 | -2 | -1 | 0 | -3 | -3 | 2
COc1cccc(OC)c1C(=O)NC(=S)NNC(=O)[C@H]1C[C@@H]1c1ccccc1 | 0 | 1.7* | 0 | 1 | -1 | 3
CC(NC(=O)c1ccccc1NC(=O)CN1CCc2ccccc2C1)c1ccccc1 (stereo not drawn) | -1 | -1 | 0 | 0 | 2 | 3
Oc1[nH]c2ccccc2c1C1=NCCCC1 | 1 | -1 | 0 | -1 | -1 | -1
CCCc1cc(C(=O)Nc2cc(OC)ccc2OC)cs1 | 1 | 1.2* | 1 | 0 | 5 | 5
COC(=O)c1ccc(N2CCN(CC(=O)c3ccc(C)cc3)CC2)c([N+](=O)[O-])c1 | 1 | 0 | 0 | 0 | 6.0* | 4
O=C(Oc1ccc2ccccc2c1Br)N1CCCCCC1 | -2 | -1 | 3 | 2 | 6.5* | 0
